“And” between values parts separate entries of the source, which are not always exact repeats. Equal values may be shown once. This is part of a sample that, as a whole, favours compounds with a hit. Of some 83,000 tested, about 20% had one in any assay.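 Activity criterion: percent growth below 10, measured after cells in 96-well plates were exposed to a single compound concentration for 48 hours.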 The source made the active and inactive calls.
system: TK-10 renal; assay: NCI-60 one-dose screen, 48 h (100 = growth as untreated, 0 = no growth, -100 = all killed); conditions: 10 µM unless noted
Procedure: Growth inhibition of the TK-10 human tumor cell line is measured as a screen for anti-cancer activity. Cells are grown in 96 well plates and exposed to the test compound for 48 hours. Compounds are tested at a single concentration, which is 10^-5 M for most compounds. The reported endpoint is percent growth (GI% or GIPRCNT), where numbers from 0 - 100% represent growth inhibition, and numbers from -100% - 0 represent cell death. For example, a value of 40 represents 60% growth inhibition. A value of 0 means no net growth occurred over the course of the experiment. A value of -40 indicates 40% of cells at the beginning of the experiment died by the end of the experiment. A value of -100 means all cells are dead at the end of the experiment.
NCI-60 Human Tumor Cell Lines Screen was performed using the standard one-dose NCI protocol, which is described in more detail at https://dtp.cancer.gov/discovery_development/nci-60/default.htm.
Compounds with GIPRCNT values below 10 were considered active. Activity score was based on GIPRCNT using the following formula: […]
Score is 0 for GIPRCNT values of 100 or above, 50 for GIPRCNT values of 0, and 100 for GIPRCNT values of -100.

Compound	growth
COc1cc(CNCCCN2C(=O)c3ccc4c5c(ccc(c35)C2=O)C(=O)N(CCCNCc2cc(OC)c(OC)c(OC)c2)C4=O)cc(OC)c1OC	-28.5% (active)
C=C1C(=O)OC2/C=C(\CO)C(OC(C)=O)CC(O)/C(C)=C/C(OC(=O)C(C)CC)C12 (stereo not given)	-36.1% [100 µM] (active) and -92% [100 µM] (active)
CC1(C)CCCC(C)(C2CCC3(C)C2C(O)CC2C4(C)CCC(O)C(C)(C)C4C(O)CC23C)O1 (stereo not given)	4.11% [100 µM] (active) and -96.5% [100 µM] (active)
CN1CCc2cccc3c2C1Cc1ccc(O)c(O)c1-3 (stereo not given)	129% (inactive)
O=c1[nH]c(=O)n(C2CC(O)C(CO)O2)cc1Br (stereo not given)	67.2% [100 µM] (inactive) and 21% [100 µM] (inactive)
CC(C)(C)O/N=C/c1cc(NC(=S)c2ccsc2)ccc1Cl	-90.2% [100 µM] (active) and -20.8% [100 µM] (active)
COc1cc(C2CC(=O)Nc3c2ccc2ccccc32)cc(Br)c1OC (stereo not given)	34.4% (inactive)
CCCCC1COc2cccc3c(SCC(=O)N(C)c4cccc5ccccc45)cc[n+]1c23 (stereo not given)	96.2% (inactive)
COC(=O)[C@H]1CCCN1C(=O)[C@H]1CCCN1C(=O)[C@@H](Cc1c[nH]c2ccccc12)NC(=S)Nc1cc(C(F)(F)F)cc(C(F)(F)F)c1	78.4% (inactive)
Cc1nc2ccc(Cl)cc2n1C	97.2% (inactive)
Clc1ccc(Nc2ccnc(N3CCN(c4ccnc5cc(Cl)ccc45)CC3)n2)cc1	60.9% (inactive)
Cc1ccc(C2SCC(=O)N2NC(=O)c2[nH]c3ccc(F)cc3c2-c2ccccc2)cc1 (stereo not given)	108% (inactive)
Cc1nn(-c2ccccc2)c2nc3nc4c(c(N)c3c(-c3ccc(Cl)cc3)c12)CCC4	105% (inactive)
COc1ccc(/C=N/OCC(O)CNCc2ccccc2)cc1OC1CCCC1 (stereo not given)	103% (inactive)
CC12CCC3c4cc(Br)c(O)c(Br)c4CCC3C1CCC2O (stereo not given)	12.2% [100 µM] (inactive) and -95.7% [100 µM] (active)
C=C1CC[C@@H]2[C@@](C)(CCC[C@]2(C)C(=O)O)[C@@H]1CC[C@H](CO)CCO	99.4% (inactive)
COc1cc(C2C3=C(COC3=O)N(CCO)c3cc4c(cc32)OCO4)cc(OC)c1O (stereo not given)	61.8% (inactive)
COc1ccc(/C=C2\CN(Cc3cn(CCCNc4ccnc5cc(Cl)ccc45)nn3)C/C(=C\c3ccc(OC)c(OC)c3)C2=O)cc1OC	14.3% (inactive)
O=C1N(c2ccccc2)N=C2c3ccncc3C3=NN(c4ccccc4)C(=O)C123 (stereo not given)	70.4% [100 µM] (inactive) and -59.4% [100 µM] (active)
CC(=O)c1cc2c(s1)C(=O)c1sccc1C2=O	-14.4% [100 µM] (active) and -100% [100 µM] (active)

Compound	growth
O=C(NCc1ccco1)C1CCN(S(=O)(=O)c2ccc(Cl)cc2)CC1	104% (inactive)
Cc1cc(=O)oc2c1ccc1oc(C(=O)c3ccccc3)c(C)c12	113% (inactive)
CN1CCC(OC2c3ccccc3CCc3ccccc32)CC1	89% (inactive)
Clc1cccc(Cl)c1Nc1ccc2nnc(-c3ccncc3)n2n1	102% (inactive)
O=S(=O)(OCCO)c1ccccc1	100% (inactive)
Cc1cc(O)cc2c1[C@H]1CC[C@]3(C)[C@@H](O)CC[C@H]3[C@@H]1C=C2	102% (inactive)
COC(=O)CCC(=O)c1ccccc1	118% (inactive)
COc1nc2c(cc1S(=O)(=O)c1ccccc1)CCc1c-2cnn1-c1ccccc1Cl	42.2% (inactive)
CCCOC(=O)c1ccc2c(c1)[N+](=O)C(C(=O)c1ccccc1)=C(C(F)(F)F)[N+]2=O	-99.1% (active)
O=C(NCc1ccc(F)cc1)C1CN(c2ccc(Cl)cc2)N(c2ccc(Cl)cc2)C1=O (stereo not given)	100% (inactive)
CCCCCCCCCc1cc(=O)c2c(O)cc(O)cc2o1	-87.9% [100 µM] (active) and -100% [100 µM] (active)
CCOC(=O)c1cnn(CC(O)c2ccc(F)cc2)c1NC(=O)Nc1ccccc1F (stereo not given)	103% (inactive)
O=C1CC(c2ccsc2)c2snc(-c3ccc(Cl)cc3)c2N1 (stereo not given)	53.8% (inactive)
COC(=O)c1c2c(c(C)[n+]([O-])c1C)C(=O)C=C(NCc1ccc(Cl)cc1)C2=O	21.7% (inactive)
N#Cc1cnn2c1n[n+]([O-])c1ccc(Cl)cc12	98.1% [100 µM] (inactive) and -100% [100 µM] (active)
Oc1ccccc1/C=N/Nc1nc2ccccc2s1	95.1% (inactive)
COc1ccc(-c2nc(Nc3ccc(F)cc3)nc(Nc3ccc4c(c3)nc(C)n4Cc3ccccc3)n2)cc1	74.9% (inactive)
Clc1ccc(C2=Nc3cccc4cccc(c34)N2)cc1Cl	97.9% (inactive)
CCOC(=O)CCCOc1cc(-c2ccccc2F)nc2cc3c(cc12)OCO3	58.8% [100 µM] (inactive) and 0% [100 µM] (active)
CCCCCn1c(=N)n(CC(O)COc2cccc(C)c2)c2ccccc21 (stereo not given)	21.4% (inactive)
